Compound activity from PubChem BioAssay.
Ba/F3 V617F tox: reduce viability of Ba/F3 cells dependent on JAK2V617F; inhibition, % at 5.6 µM; Ba/F3 EpoR-JAK2V617F viability, ATP luminescence; actives 1.1% (n = 220,000);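 active = inhibition above the campaign mean plus 3 SD over all tested compounds, cut at about 24% in these data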;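 also: cytokine-independent growth of Ba/F3 cells driven by EpoR plus mutant JAK2; 0% = DMSO-treated cells and 100% = JAK inhibitor I control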
APP 5UTR inh: APP translation inhibition; actives 0.82% (n = 190,000); SH-SY5Y APP 5'UTR-luciferase reporter, luminescence; inhibition, % at 2 µM;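 active = inhibition above a set limit, derived from the sample mean plus 3 SD, cut at about 45% in these data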
IEC-6 tox-1: kills IEC-6 intestinal cells in KLF5 counter-screen. inhibition, % at 5 µM. AID 1825. IEC-6 cytotoxicity, luminescence viability. actives 0.78% (n = 290,000); in the data active = inhibition above about 22%;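 also: 0% = plate median of test compound wells and 100% = cytotoxic reference compound wells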
aSyn UTR inh: MLPCN primary screen, SNCA 5' untranslated region | alpha-synuclein 5'UTR reporter, inhibitor activity | AID 1813 | actives 0.82% (n = 300,000) | inhibition, % (tested at 7.5 µM); in the data active = inhibition above about 60%;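 also: H4 neuroglioblastoma cells stably carrying SNCA 5'UTR luciferase fusion; 0% = DMSO wells and 100% = positive control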
KLF5 inh: inhibitors of KLF5 expression; actives 0.23% (n = 290,000); DLD-1 KLF5 promoter-luciferase reporter, luminescence; inhibition, % at 5 µM;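 active = inhibition above a per-plate limit of that plate's mean compound inhibition plus 3 SD, cut at about 60% in these data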;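 also: 0% = DMSO wells and 100% = LY294002 at 200 µM; higher means less KLF5 promoter-driven luciferase light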
BaF3 tox: counter-screen for JAK2V617F inhibitors: parental Ba/F3 viability inhibitors | CellTiter-Glo ATP luminescence | inhibition, % at 5.6 µM | actives 1.1% (n = 220,000) | AID 1486;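 active = inhibition above a per-campaign cutoff, the mean inhibition of all tested compounds plus 3 SD, cut at about 27% in these data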;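 also: 0% = DMSO wells and 100% = JAK Inhibitor I control wells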
KLF5 inh confirm: KLF5 inhibition, confirmation assay; shares compounds with KLF5 inh; DLD-1 KLF5 promoter firefly luciferase reporter, luminescence; inhibition, % at 4 µM; actives 79% (n = 610); AID 1834;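 active = inhibition above a set limit taken from the earlier primary screen, cut at about 63% in these data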;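 also: 0% = DMSO wells and 100% = LY294002 at 200 µM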
IEC-6 tox-2: kills rat IEC-6 cells in KLF5 counter-screen | shares compounds with KLF5 inh | actives 56% (n = 610) | inhibition, % at 4 µM | IEC-6 rat intestinal cells, viability luminescence; in the data active = inhibition above about 23%;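 also: cells exposed to compounds for 48 hours before viability read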
Numbers without * were called inactive; · = not tested or not shown. A selection: hits, their analogues and other compounds. The true share with any hit is near 2.2%.

SMILES	Ba/F3 V617F tox	APP 5UTR inh	IEC-6 tox-1	aSyn UTR inh	KLF5 inh	BaF3 tox	KLF5 inh confirm	IEC-6 tox-2
CCOc1ccc(NC(=O)CN(C)C(=O)c2cccnc2SC)cc1OCC	·	·	-0.9	0.3	-23.7	·	·	·
COc1cc(C2C(C#N)=C(C)NC3=C2C(=O)c2ccccc23)cc(OC)c1OC (stereo unspecified)	88.5*	4.2	93.7*	·	77.6*	73.6*	42.9	44.7*
O=[N+]([O-])c1cc(CN2CCN(c3ccccc3)CC2)c(O)c2ncccc12	73.6*	80.1*	51.8*	82.0*	76.3*	75.5*	89.2*	76.6*
Cc1ccc(NC(=O)n2ncc3c(C)cccc32)cc1F	·	·	5.5	-70.9	83.3*	·	85.4*	5.4
CSc1nnc(NC(=O)c2ccc3c(c2)OCO3)s1	·	·	-2.6	81.4*	74.8*	·	61.6	-1.8
COc1ccc(OC)c(NC(=O)NNS(=O)(=O)c2ccc(C)cc2C)c1	·	·	2.8	5.5	-13.8	·	·	·
COc1cc([C@@H]2c3cc4c(cc3[C@H](O)[C@H]3COC(=O)[C@H]23)OCO4)cc(OC)c1OC	96.8*	94.4*	·	94.6*	83.7*	93.0*	92.3*	·
Cc1nc(S(=O)(=O)c2ccc(Cl)cc2)c(N(C)C)o1	·	·	2.2	-7.0	-11.4	·	·	·
O=C(O)c1cccc(COc2ccc3c(c2)CCC3)c1	2.8	·	0.5	80.6*	97.6*	-0.8	99.8*	0.2
NS(=O)(=O)c1ccc(CCNC(=O)c2ccc(NS(=O)(=O)c3ccc4[nH]c(=O)[nH]c4c3)cc2)cc1	·	·	·	3.2	·	·	·	·
CCCc1ccc(C(=O)O/N=C(\N)c2ccccn2)cc1	·	·	7.7	71.7*	101.5*	·	97.3*	4.1
CCOc1ccccc1NC(=O)c1ccc(C(=O)Nc2ccccc2OCC)nc1	·	·	-3.5	19.2	5.1	·	·	·
O=C(N/N=C/c1ccc([N+](=O)[O-])s1)c1ccccc1Br	5.1	38.0	3.6	47.2	-13.8	1.7	·	·
O=C(N/N=C/c1cccs1)c1cc(-c2ccncc2)nc2ccccc12	68.9*	94.6*	71.8*	61.9*	75.3*	72.9*	82.5*	59.9*
N/C(=N\OC(=O)c1ccc(=O)n(Cc2ccccc2)c1)c1ccccn1	0.5	-1.8	-1.2	-29.3	-49.2	9.8	·	·
O=C(CN1C(=O)/C(=C\c2ccccc2Cl)Oc2ccccc21)NCc1cccnc1	3.3	-8.0	0.5	-13.4	-21.0	1.2	·	·
Fc1ccc(-c2nnc(NC3=NCCCCC3)o2)cc1	10.5	-44.9	11.8	98.3*	72.5*	11.3	40.8	1.1
O=C(COC(=O)c1cc(S(=O)(=O)N2CCCCC2)ccc1N1CCOCC1)c1ccccc1	·	·	·	-9.1	·	·	·	·
O=Cc1ccc2ccc3cccnc3c2n1	·	·	1.6	11.7	77.8*	·	-3.8	-4.9
COc1ccc(C2CC(C(F)(F)F)n3nc(C(=O)N(C)Cc4cn(C)nc4C)c(Cl)c3N2)cc1 (stereo unspecified)	0.0	-6.6	-0.6	-17.2	-14.2	3.9	·	·
O=C(O)c1cccc(N/N=C/c2ccc(OC(F)(F)F)cc2)c1	·	·	-2.7	64.3*	71.2*	·	67.1*	5.1
O=C(Nc1ccccc1N1CCOCC1)c1cccc(F)c1	0.4	-3.2	-4.5	10.3	-15.1	4.7	·	·
O=c1cc(-c2ccccc2)[nH]c2ccc(F)cc12	74.9*	91.8*	81.6*	86.6*	68.8*	74.2*	82.4*	56.6*
Cc1cccc2nc(CSc3nnc(N)s3)cn12	6.1	-3.4	0.8	-32.8	-20.8	8.3	·	·
Cc1ccc(-n2nc3c(c2NC(=O)c2ccc(F)c(F)c2)CS(=O)(=O)C3)cc1	·	·	7.5	11.2	4.9	·	·	·
Cc1cc(C(=O)Nc2ccc(Cl)cc2)c(C)n1-c1ccccc1	-2.6	·	4.3	86.6*	74.0*	-1.4	87.3*	-11.8
CCCn1c(C(C)NS(=O)(=O)c2ccccc2)n[nH]c1=S (stereo unspecified)	·	·	0.6	1.0	-29.7	·	·	·
Cc1ccc(NC(=O)CSc2ccc(Br)cc2)cc1S(=O)(=O)N1CCOCC1	·	·	·	-8.3	·	·	·	·
